Inconclusive results are not listed. Activity calls are given as the source filed them. Unless noted, calls follow the shape of the full dose curve. Some results are limits rather than exact numbers.

The target of assay [1] is Lysosomal acid glucosylceramidase (Homo sapiens) (UniProt P04062). Briefly: Glucocerebrosidase-p2 (AID 348; in the data active = potency below about 10 µM; also: potency is read from the fitted curve at half-maximal effect). Particulars: purified GBA, blue fluorogenic substrate, 40 min. In a few lines:
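Normal human glucocerebrosidase (0.2 nM) with blue fluorogenic substrate (80 uM final) in citrate/phosphate pH 5.9 with 10mM sodium taurocholate, 0.01% tween-20; 40 min RT, NaOH/glycine stop; fluorescence Ex 365/Em 440; AC50 from a titration from 0.6 nM upwards.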

Assay [2] is described as follows: AP1 Signaling Pathway (AID 357; active = well fitted curve in either direction with a large enough effect, not every such curve was filed as active; also: % is scaled to controls: 0 for no effect and ±100 for the full control effect). Particulars: ME-180 AP-1-bla reporter, EGF-induced, beta-lactamase ratio, 5 h; at 7.69 µM (top of the series) unless noted. The essentials:
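AP-1-bla ME-180 cells with beta-lactamase reporter under AP-1 response element, stimulated with EC50 EGF; compounds titrated, 5 hours at 37 degrees Celsius. CCF4 read at 460/530 nm ratio; positive and negative modulators judged by AC50.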

The target of assay [3] is Cytochrome P450 1A2 (Homo sapiens) (UniProt P05177). Briefly: p450-cyp1a2 (AID 410). Also: potency is read from the fitted curve at half-maximal effect.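 As to activity change, negative = inhibition: -100% = full effect of reference inhibitor.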 The settings on record: recombinant CYP1A2, luciferin-ME demethylation, luminescence; series mostly up to 57 µM. In a few lines:
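Luminescent demethylation readout: Luciferin-ME (100uM, equal to Km) turned over by 20nM CYP1A2 for 60 min at room temperature after NADPH regeneration addition, following 10 min compound preincubation. Normalization used 57 uM furafylline as full inhibition.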

Assay [4] is described as follows: Stat Signaling Pathway (AID 446; active = well fitted curve in either direction with a large enough effect, not every such curve was filed as active;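 also: ME-180 cervical cancer cells given 40 pM IL-6 alongside compound; SIE-controlled beta-lactamase reporter measured as 460/530 nm FRET emission ratio; % is scaled to controls: 0 for no effect and ±100 for the full control effect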). The settings on record: ME-180 SIE beta-lactamase reporter, IL-6 stimulated, 5 h; at 7.69 µM (top of the series) unless noted. The essentials: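 Compound effects on IL-6-induced STAT reporter activity were measured in ME-180 cells. After overnight culture, cells were co-treated with 40 pM IL-6 for 5 hrs before beta-lactamase substrate loading at room temperature.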

Assay [5] has as its target Glucocorticoid receptor (Homo sapiens) (UniProt P04150). Description: GR-EFC Redistribution (AID 451). Also: potency is read from the fitted curve at half-maximal effect. Particulars: CHO-K1 GR-EFC translocation, beta-gal luminescence, 2 h. The essentials:
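CHO-K1 cells expressing nuclear EA and GR-ED fragments of b-gal; compounds titrated up to 46 uM final, 2 h at 37 C. GR nuclear translocation read as complemented b-gal luminescence after 1 h RT detection.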

Assay [6] deals with Mitogen-activated protein kinase 10 (Mus musculus) (UniProt Q61831). Description: JNK3 AlphaScreen Assay (AID 530; active = well fitted curve in either direction with a large enough effect, not every such curve was filed as active;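 also: kinase came from lysate of stimulated human HepG2 cells; signal reports phosphorylation of biotinylated GST-cJun 1-79 at Ser73 with 10 µM ATP; % is scaled to controls: 0 for no effect and ±100 for the full control effect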). Particulars: JNK3 lysate, c-Jun phosphorylation; series mostly up to 57.1 µM. In a few lines: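 Activity was read by AlphaScreen after JNK3-containing HepG2 lysate (cytokine pre-activated) phosphorylated biotinylated GST-cJun with 10 uM ATP at room temperature. Phospho-Ser73 cJun antibody with Protein-A acceptor beads provided detection.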
In general terms: Alpha assays give light when donor and acceptor beads are brought close together.

Assay [7] concerns the target 3',5'-cyclic-AMP phosphodiesterase 4B (Homo sapiens) (UniProt Q07343). Description: qHTS Assay for Inhibitors of PDE-IV (AID 607; active = well fitted activation curve with a large enough effect in the main read-out, with a control signal flat, not every such curve was filed as active; also: % of control where 0% means no effect). Particulars: HEK293 ACTOne CNG channel cells, membrane potential fluorescence; series mostly up to 22.9 µM. In a few lines:
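ACTOne HEK293 cells carry a modified cAMP-gated CNG channel and express endogenous PDE4; plated 1000 cells/well, compounds up to 22.9 uM final. Membrane-potential dye fluorescence (ex 535/em 590) was read; parental cells received 10 uM forskolin + 100 uM RO 20-1724.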

Assay [8] concerns the target Cytochrome P450 3A4 (Homo sapiens) (UniProt P08684). Description: qHTS Assay for Activators of Cytochrome P450 3A4 (AID 885; active = well fitted curve in the direction sought with a large enough effect; an effect the other way counts as inactive or inconclusive; also: nearly all actives have a fitted effect of over 65% in size). Particulars: recombinant CYP3A4, Luciferin-PPXE luminescence, 60 min; series mostly up to 57.1 µM. In a few lines:
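CYP3A4 activity: Luciferin-PPXE O-dealkylation, 25uM substrate, 200mM KPO4, RT throughout. Read-out is luciferase luminescence; higher values reflect activation.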

Assay [9] is described as follows: qHTS Assay for Lipid Storage Modulators (AID 1519). Particulars: Drosophila S3 cells, BODIPY lipid droplet/cell ratio, laser cytometry, cells loaded with oleic acid; for activity change, negative = inhibition: at 57.5 µM (top of the series). The essentials: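 Cells seeded at 5,000 per well were treated with compounds over a concentration series and loaded with oleic acid (400 uM, as added). Lipid droplet fluorescence (488 nm excitation, 500-530 nm channel) was read by laser-scanning cytometry and normalized to 20 uM Triacsin C.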
A general note: In qHTS, concentration-response curves come from the screen itself.

Assay [10] in a line: Primary qHTS for small molecule stabilizers of the endoplasmic reticulum resident proteome: Secreted ER Calcium Modulated Protein (SERCaMP) assay (AID 1508630; active = well fitted curve in the direction sought with a large enough effect; an effect the other way counts as inactive or inconclusive; also: % is scaled to controls: 0 for no effect and ±100 for the full control effect). Particulars: SH-SY5Y GLuc-SERCaMP (Gaussia luciferase released on ER calcium loss) secretion, thapsigargin, luminescence; series mostly up to 38.4 µM. The essentials:
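The SH-SY5Y reporter protocol was run at 3 concentrations up to 38.3 uM (primary) or 11 concentrations (follow-up): 16 h compound, 100 nM thapsigargin for 4 h, then extracellular luciferase luminescence.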

The target of assay [11] is Cytochrome P450 3A4 (Homo sapiens) (UniProt P08684). Description: qHTS Assay for Inhibitors and Substrates of Cytochrome P450 3A4 (AID 884; active = well fitted curve in the direction sought with a large enough effect; an effect the other way counts as inactive or inconclusive; also: nearly all actives have a fitted effect of over 50% in size; also: potency is read from the fitted curve at half-maximal effect). The settings on record: recombinant CYP3A4, Luciferin-PPXE luminescence; series mostly up to 57.1 µM. The essentials: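 Luminescent readout of luciferin produced by CYP3A4 (20 nM) dealkylation of Luciferin-PPXE, 25 uM (its KM). NADPH-driven reaction ran 60 min at RT after 10 min compound preincubation; data scaled to 57 uM ketoconazole as 100% inhibition.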

The target of assay [12] is Cytochrome P450 2C19 (Homo sapiens) (UniProt P33261). Briefly: qHTS Assay for Inhibitors and Substrates of Cytochrome P450 2C19 (AID 899; active = well fitted curve in the direction sought with a large enough effect; an effect the other way counts as inactive or inconclusive; also: potency is read from the fitted curve at half-maximal effect; nearly all actives have a fitted effect of over 60% in size). Particulars: recombinant CYP2C19, luciferin-H EGE luminescence; series mostly up to 57.1 µM. The essentials: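 Luminescent read-out of luciferin formed from Luciferin-H EGE (10uM, equal to KM). Enzyme 5nM in 50mM KPO4; compound added, 10 min at 37C, then NADPH regenerating system for 60 min at 37C. Full inhibition defined by 57uM ketoconazole.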

Assay [13] in a line: qHTS Assay for Identification of Small Molecule Agonists for Hypoxia Response Element Signaling Pathway (AID 914; active = well fitted activation curve with a large enough effect in the signal ratio, with a control signal flat, not every such curve was filed as active; the % refers to the signal ratio; also: % of control where 0% means no effect). Particulars: ME-180 (cervical carcinoma) HRE-bla reporter, beta-lactamase ratio, CoCl2, 17 h; activation: stronger effect = higher value. In a few lines:
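Compounds in a titration series were added to ME-180 reporter cells alongside an EC50 level of CoCl2. After 17 hours, beta-lactamase activity was read as the 460nm/530nm emission ratio of CCF4, giving AC50 values.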

For assay [14], the target named is Cytochrome P450 2D6 (Homo sapiens) (UniProt P10635). Briefly: qHTS Assay for Inhibitors and Substrates of Cytochrome P450 2D6 (AID 891; active = well fitted curve in the direction sought with a large enough effect; an effect the other way counts as inactive or inconclusive; also: potency is read from the fitted curve at half-maximal effect; nearly all actives have a fitted effect of over 60% in size). The settings on record: recombinant CYP2D6, luciferin-ME EGE luminescence; series mostly up to 57.1 µM. In a few lines: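 Luminescent read-out of luciferin formed by 5 nM human CYP2D6 demethylating 30 uM Luciferin-ME EGE (Km level) over 60 min at room temperature after NADPH regeneration addition. Data normalized to full inhibition by 1.43 uM quinidine.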

The target in assay [15] is Cytochrome P450 2C9 (Homo sapiens) (UniProt P11712). Description: qHTS Assay for Inhibitors and Substrates of Cytochrome P450 2C9 (AID 883; active = well fitted curve in the direction sought with a large enough effect; an effect the other way counts as inactive or inconclusive; also: potency is read from the fitted curve at half-maximal effect; nearly all actives have a fitted effect of over 60% in size). Particulars: recombinant CYP2C9, luciferin-H luminescence, 60 min; series mostly up to 57.1 µM. In a few lines:
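10nM CYP2C9 + 100uM Luciferin-H (=KM), 25mM KPO4; cpd 10 min 37C; NADPH regen, 60 min 37C; stop/detect with P450 Glo-Buffer 20 min; luminescence. Norm. to 57uM sulphaphenazole as full inhibition.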

Where [16] appears, read: measured here: cell count channel max response.
Setting [17] is: measured here: lipid channel max response.

Lysosomal acid glucosylceramidase (Homo sapiens), sequence (P04062 whole entry, looked up): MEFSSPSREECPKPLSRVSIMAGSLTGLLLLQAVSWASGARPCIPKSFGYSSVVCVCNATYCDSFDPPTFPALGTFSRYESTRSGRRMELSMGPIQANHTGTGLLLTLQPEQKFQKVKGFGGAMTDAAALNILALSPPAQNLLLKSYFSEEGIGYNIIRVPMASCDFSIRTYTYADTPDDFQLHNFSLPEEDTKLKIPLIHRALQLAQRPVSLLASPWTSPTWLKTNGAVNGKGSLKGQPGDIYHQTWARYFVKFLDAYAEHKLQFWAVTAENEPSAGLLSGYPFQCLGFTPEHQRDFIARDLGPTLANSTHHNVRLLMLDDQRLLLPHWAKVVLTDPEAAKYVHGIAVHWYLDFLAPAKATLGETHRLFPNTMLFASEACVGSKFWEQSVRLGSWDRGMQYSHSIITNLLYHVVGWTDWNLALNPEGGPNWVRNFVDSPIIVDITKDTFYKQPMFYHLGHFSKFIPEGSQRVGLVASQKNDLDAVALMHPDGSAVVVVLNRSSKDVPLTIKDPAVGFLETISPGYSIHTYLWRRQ
Cytochrome P450 1A2 (Homo sapiens), sequence (P05177 whole entry, looked up): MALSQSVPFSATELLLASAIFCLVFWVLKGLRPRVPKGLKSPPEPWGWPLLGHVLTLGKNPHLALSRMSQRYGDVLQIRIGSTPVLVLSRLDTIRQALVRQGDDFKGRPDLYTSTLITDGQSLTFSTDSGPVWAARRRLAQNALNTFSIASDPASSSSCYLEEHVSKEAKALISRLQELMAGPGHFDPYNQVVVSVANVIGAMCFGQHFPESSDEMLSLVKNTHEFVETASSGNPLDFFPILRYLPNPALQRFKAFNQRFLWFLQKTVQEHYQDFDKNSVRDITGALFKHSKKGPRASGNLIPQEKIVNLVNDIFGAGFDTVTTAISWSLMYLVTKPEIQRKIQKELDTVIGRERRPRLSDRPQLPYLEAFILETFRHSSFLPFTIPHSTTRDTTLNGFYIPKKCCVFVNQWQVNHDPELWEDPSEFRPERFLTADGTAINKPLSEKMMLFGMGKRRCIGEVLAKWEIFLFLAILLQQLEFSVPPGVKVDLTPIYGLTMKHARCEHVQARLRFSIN
Cytochrome P450 3A4 (Homo sapiens), sequence (P08684 whole entry, looked up): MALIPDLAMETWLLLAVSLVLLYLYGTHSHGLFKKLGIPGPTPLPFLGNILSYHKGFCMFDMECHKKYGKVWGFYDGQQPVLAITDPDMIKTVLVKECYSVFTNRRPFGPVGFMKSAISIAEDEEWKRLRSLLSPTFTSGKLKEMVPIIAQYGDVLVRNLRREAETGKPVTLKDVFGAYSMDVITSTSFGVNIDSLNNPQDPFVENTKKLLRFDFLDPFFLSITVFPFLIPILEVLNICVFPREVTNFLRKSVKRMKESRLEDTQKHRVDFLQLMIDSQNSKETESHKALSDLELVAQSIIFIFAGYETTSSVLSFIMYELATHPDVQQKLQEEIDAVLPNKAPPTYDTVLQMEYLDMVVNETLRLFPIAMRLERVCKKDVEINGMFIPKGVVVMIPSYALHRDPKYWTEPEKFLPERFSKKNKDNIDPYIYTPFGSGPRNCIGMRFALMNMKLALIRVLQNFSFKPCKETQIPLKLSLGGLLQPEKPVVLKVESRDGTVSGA
Glucocorticoid receptor (Homo sapiens), sequence (P04150 whole entry, looked up, the tested form may be a part): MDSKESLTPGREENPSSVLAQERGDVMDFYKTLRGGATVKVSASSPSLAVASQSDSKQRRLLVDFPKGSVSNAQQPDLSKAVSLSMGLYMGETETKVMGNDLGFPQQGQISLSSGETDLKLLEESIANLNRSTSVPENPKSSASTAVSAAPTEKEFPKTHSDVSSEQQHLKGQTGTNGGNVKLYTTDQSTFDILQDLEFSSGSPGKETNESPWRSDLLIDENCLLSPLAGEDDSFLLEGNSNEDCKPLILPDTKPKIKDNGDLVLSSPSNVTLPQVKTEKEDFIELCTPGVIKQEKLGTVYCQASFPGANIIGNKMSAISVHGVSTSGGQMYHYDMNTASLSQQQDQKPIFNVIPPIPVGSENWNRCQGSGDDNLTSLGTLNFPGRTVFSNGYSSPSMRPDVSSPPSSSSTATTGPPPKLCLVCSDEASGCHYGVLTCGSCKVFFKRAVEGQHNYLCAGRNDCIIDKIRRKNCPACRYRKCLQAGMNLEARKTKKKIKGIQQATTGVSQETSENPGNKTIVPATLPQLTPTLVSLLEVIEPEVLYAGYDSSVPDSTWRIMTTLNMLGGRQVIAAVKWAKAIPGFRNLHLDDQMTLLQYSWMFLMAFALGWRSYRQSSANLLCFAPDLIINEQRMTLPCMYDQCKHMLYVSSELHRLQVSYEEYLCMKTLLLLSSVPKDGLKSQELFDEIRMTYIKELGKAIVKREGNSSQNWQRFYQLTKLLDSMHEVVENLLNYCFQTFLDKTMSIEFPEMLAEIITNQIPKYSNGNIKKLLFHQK
3',5'-cyclic-AMP phosphodiesterase 4B (Homo sapiens), sequence (Q07343 whole entry, looked up): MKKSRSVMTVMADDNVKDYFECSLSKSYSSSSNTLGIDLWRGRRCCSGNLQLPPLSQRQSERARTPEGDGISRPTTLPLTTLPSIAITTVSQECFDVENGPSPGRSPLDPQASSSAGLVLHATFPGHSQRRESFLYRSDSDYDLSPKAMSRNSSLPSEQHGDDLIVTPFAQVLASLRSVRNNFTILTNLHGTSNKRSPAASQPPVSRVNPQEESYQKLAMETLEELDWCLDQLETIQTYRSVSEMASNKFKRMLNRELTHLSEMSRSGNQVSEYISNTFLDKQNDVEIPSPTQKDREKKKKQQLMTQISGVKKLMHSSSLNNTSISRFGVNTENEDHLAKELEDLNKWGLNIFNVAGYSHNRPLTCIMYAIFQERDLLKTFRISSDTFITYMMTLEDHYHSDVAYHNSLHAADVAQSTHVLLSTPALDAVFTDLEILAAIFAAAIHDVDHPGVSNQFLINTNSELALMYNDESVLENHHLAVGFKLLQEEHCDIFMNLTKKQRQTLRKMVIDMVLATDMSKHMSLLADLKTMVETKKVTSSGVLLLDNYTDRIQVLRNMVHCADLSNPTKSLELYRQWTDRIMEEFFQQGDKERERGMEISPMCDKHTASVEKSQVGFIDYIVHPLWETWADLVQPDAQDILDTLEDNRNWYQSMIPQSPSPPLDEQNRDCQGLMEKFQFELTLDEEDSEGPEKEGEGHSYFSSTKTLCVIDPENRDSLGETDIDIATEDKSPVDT
Cytochrome P450 2C19 (Homo sapiens), sequence (P33261 whole entry, looked up): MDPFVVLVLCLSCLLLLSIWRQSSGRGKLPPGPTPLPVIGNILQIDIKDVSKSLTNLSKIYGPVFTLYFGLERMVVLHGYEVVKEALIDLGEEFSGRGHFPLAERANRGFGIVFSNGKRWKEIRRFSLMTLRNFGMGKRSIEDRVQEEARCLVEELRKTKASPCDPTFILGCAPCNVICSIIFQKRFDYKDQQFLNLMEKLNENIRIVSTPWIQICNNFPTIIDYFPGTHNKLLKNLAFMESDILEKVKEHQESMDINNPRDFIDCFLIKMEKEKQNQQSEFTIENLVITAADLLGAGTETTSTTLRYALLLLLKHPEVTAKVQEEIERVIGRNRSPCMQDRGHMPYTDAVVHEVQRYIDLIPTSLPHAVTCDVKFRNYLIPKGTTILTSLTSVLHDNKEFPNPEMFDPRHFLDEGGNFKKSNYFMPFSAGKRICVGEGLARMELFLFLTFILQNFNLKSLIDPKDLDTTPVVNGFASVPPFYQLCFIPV
Cytochrome P450 2C9 (Homo sapiens), sequence (P11712 whole entry, looked up): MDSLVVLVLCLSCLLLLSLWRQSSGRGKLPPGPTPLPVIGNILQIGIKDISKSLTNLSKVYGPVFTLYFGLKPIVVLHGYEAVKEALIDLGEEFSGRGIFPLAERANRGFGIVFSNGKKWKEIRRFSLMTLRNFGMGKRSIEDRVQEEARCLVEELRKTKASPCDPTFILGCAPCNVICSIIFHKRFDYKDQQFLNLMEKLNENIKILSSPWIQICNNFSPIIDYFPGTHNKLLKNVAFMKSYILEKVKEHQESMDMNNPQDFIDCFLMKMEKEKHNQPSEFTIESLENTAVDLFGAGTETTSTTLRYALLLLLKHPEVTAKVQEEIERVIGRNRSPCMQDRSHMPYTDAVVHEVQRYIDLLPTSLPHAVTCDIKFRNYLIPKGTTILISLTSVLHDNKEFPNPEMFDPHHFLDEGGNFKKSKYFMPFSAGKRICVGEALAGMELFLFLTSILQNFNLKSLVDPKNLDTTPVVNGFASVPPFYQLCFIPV
Cytochrome P450 2D6 (Homo sapiens), sequence (P10635 whole entry, looked up): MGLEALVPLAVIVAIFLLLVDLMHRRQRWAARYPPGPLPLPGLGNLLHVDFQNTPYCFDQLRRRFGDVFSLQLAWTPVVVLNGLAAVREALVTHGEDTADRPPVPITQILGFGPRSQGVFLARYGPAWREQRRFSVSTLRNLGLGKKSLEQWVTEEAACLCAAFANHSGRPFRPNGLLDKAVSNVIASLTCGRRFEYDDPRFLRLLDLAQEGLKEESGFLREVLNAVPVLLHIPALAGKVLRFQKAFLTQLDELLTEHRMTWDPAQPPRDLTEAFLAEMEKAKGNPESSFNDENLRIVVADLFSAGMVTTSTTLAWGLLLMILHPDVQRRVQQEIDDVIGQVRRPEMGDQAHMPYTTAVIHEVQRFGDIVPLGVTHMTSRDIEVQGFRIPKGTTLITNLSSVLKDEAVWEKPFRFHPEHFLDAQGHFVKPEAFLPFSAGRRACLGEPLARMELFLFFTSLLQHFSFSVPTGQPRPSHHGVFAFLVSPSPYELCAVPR

On to `O=C(Nc1ccccc1)N1CCCC2(CCN(S(=O)(=O)c3ccccc3)CC2)C1`, for which the Potency in assay [1] was > 11.4 µM (inactive); in [3], 15.8 µM (active); in [5], > 46 µM (inactive). The activity change, negative = inhibition in assay [2] was -18.5% (inactive); in [9] it was 0.932% (inactive). The activity, negative = inhibition in assay [4] was -7.13% (inactive). The Potency result in [6], in assay [7] and in assay [8] was “inactive” throughout. For the same molecule, the figures for the max response in [9] (setting [16]) and in assay [9] (setting [17]) were 19.2% and 22%, respectively. Besides, the result in assay [10] was inactive.

In the case of `COc1ccc(C(=O)N2CCC3(CCCN(CC(C)C)C3)CC2)cc1`, the figures for the Potency in assay [1] and in assay [5] were > 11.4 µM (inactive) and > 46 µM (inactive), respectively. In addition, the activity change, negative = inhibition was -7.24% (inactive) in assay [2] and 2.63% (inactive) in assay [9]. Also, the Potency entry in assay [3], in assay [6], in assay [7] and in assay [8] was “inactive” each time. Moreover, the activity, negative = inhibition in assay [4] was -5.73% (inactive). Also, the figures for the max response in assay [9] (setting [16]) and in [9] (setting [17]) were 21.1% and 26.9%, respectively. Besides, the result in [10] was inactive.

Consider `Cn1cccc1C(=O)N1CCC2(CCN(Cc3nccs3)CC2)CC1`, for which the figures for the Potency in [1] and in assay [5] were > 11.4 µM (inactive) and > 46 µM (inactive), respectively. The activity change, negative = inhibition in assay [2] is -5.06% (inactive); in assay [9], -0.0655% (inactive). The Potency result in assay [3], in assay [6], in assay [7] and in assay [11] was “inactive” throughout. For the same molecule, in assay [4], the activity, negative = inhibition is -1.77% (inactive). Further, the max response is -3.13% in assay [9] (setting [16]) and -0.688% in assay [9] (setting [17]). Besides, in assay [10], the outcome was inactive.

Take `c1ccc(C(c2ccccc2)N2CC[C@@]3(CCCNC3)C2)cc1`: the Potency was > 11.4 µM (inactive) in [1], > 46 µM (inactive) in assay [5] and 7.94 µM (active) in assay [11]. The activity change, negative = inhibition is 0.329% (inactive) in assay [2] and -9.5% (inactive) in assay [9]. The Potency entry in assay [3], in [6], in [7] and in assay [8] was “inactive” each time. Further, in assay [4], the activity, negative = inhibition is 8.51% (inactive). For the same molecule, the max response in assay [9] (setting [16]) was 4.5%; in assay [9] (setting [17]), -6.03%. The result in [10] was inactive.

`O=S(=O)(c1ccccc1)N1CCC2(CCCN(c3ccccn3)C2)CC1`: the Potency in assay [1] was > 11.4 µM (inactive); in [3] it was 7.94 µM (active); in assay [5] it was > 46 µM (inactive); in [12], 0.158 µM (active). In addition, the activity change, negative = inhibition was -6.83% (inactive) in [2] and 5.71% (inactive) in assay [9]. The activity, negative = inhibition in assay [4] is -6.34% (inactive). For the same molecule, the Potency entry in [6] and in assay [7] was “inactive” each time. The activation in assay [13] was -11.6% (inactive). Further, the max response in assay [9] (setting [16]) is 17.9%; in [9] (setting [17]) it was 25.4%. In addition, in assay [10], the result was inactive.

As to `CC(C)CN1CCC2(CC1)CCN(C(=O)c1ccncc1)CC2`, the Potency is > 11.4 µM (inactive) in assay [1], > 46 µM (inactive) in assay [5] and 3.98 µM (active) in assay [14]. In addition, the activity change, negative = inhibition is -3.14% (inactive) in assay [2] and 0.393% (inactive) in assay [9]. Besides, the Potency result in assay [3], in [6], in assay [7] and in assay [8] was “inactive” each time. Further, the activity, negative = inhibition in assay [4] is -5.7% (inactive). The max response in assay [9] (setting [16]) was 14.2%; in assay [9] (setting [17]), 14.7%. Moreover, the result in assay [10] was inactive.

As to `O=C(c1cccc(F)c1)N1CCC2(CC1)CN(c1ccncc1)C2`, the Potency is > 11.4 µM (inactive) in [1], > 46 µM (inactive) in assay [5], 5.01 µM (active) in assay [15] and 3.16 µM (active) in assay [12]. Further, the figures for the activity change, negative = inhibition in assay [2] and in [9] were -2.31% (inactive) and -4.55% (inactive), respectively. The Potency entry in assay [3] and in [7] was “inactive” throughout. Further, the activity, negative = inhibition in assay [4] was 1.58% (inactive). In addition, the max response in assay [9] (setting [16]) was -24.1%; in [9] (setting [17]), -26.4%. Further, in assay [10], the outcome was inactive.

The record behind these values is PubChem BioAssay (NCATS).
